Experimental data as given in ChEMBL document CHEMBL3988442, “University of Dundee, Small-Polar-MMV Screening Library” (2021).
In all, about 48,000 compounds went through this assay and about 13,000 (27%) showed an effect of 50% or more. This is one part of the list.

Each molecule was assayed on Wolbachia pipientis (assay: Anti-Wolbachia Cell-Based Screen). Details: 5 µM.
Type: functional
Parameters: scale not given: in the data most compounds retested in dose-response had high values
For Cc1ccn(-c2ccccc2NCc2cscn2)n1, the “Percent Effect” value was -9.752%.
For COc1cc(CNCc2c(C)nn(C)c2N(C)C)ccc1C, the “Percent Effect” value was 5.351%.
With CC(C)CC(=O)NCCn1nc(C2CCNC2)c2cccnc21.Cl (stereo not given) the “Percent Effect” value was 97.32%.
For CN(C)c1ncccc1CNC(=O)N(Cc1ccccc1F)C1CC1, the “Percent Effect” value was 8.051%.
With O=C(O)c1ccccc1-c1ccc(CN2CCC(CO)C2)cn1 (stereo not given) the “Percent Effect” value was 95.58%.
In the case of Cc1occc1C(=O)N1CCC2(CCCN(CC3CC3)C2=O)C1 (stereo not given), the “Percent Effect” value is reported as -3.086%.
O=C(NCc1ncc[nH]1)c1c(F)cccc1I was tested, and the “Percent Effect” value was -7.586%.
In the case of COc1ccc(CN2CC[C@H](NC(C)=O)[C@@H](O)CC2)c(F)c1, the “Percent Effect” value is reported as 118.9%.
For Cc1cc(C)nc(Nc2cccc(C3CCCN(S(C)(=O)=O)C3)n2)n1 (stereo not given), the “Percent Effect” value was 85.5%.
CC(C)(O)CCc1cccc(C(=O)NCCC2=CSC3=NCCCN23)c1 was tested, and the “Percent Effect” value was 99.07%.
With Cc1ccccc1C(C(=O)N(C)CCc1cnn(C)c1)N(C)C (stereo not given) the “Percent Effect” value was -25.6%.
CNc1ccc(CC2CCCN(C(=O)c3cncnc3C)C2)nn1 (stereo not given) was tested, and the “Percent Effect” value was -8.103%.
For O=C(c1cnccn1)N1C[C@@H]2CC[C@H](C1)N(C(=O)Cc1ccsc1)C2, the “Percent Effect” value was 0.9084%.
For Cc1nc(NC(=O)COCC(F)(F)F)ccc1Br, the “Percent Effect” value was 2.547%.
With CS(=O)(=O)NCCNC(=O)C1(c2ccc(F)cc2)CC1 the “Percent Effect” value was 10.89%.
In the case of O=C(Nc1ccc(F)cc1F)Nc1c[nH]c(=O)[nH]c1=O, the “Percent Effect” value is reported as -7.625%.
With NC(=O)c1c[nH]nc1NC(=O)c1cccc(Cl)c1 the “Percent Effect” value was 101.4%.
With CN(Cc1ccco1)[C@@H]1CN(Cc2cnn(C)c2)[C@@H]2CCCO[C@H]12.O=C(O)C(F)(F)F.O=C(O)C(F)(F)F the “Percent Effect” value was 12.06%.
NC(=O)C1CN(C(=O)Nc2ccc(SC(F)(F)F)cc2)CCO1 (stereo not given) was tested, and the “Percent Effect” value was 111.1%.
In the case of CC(C)(C)c1nnc(CNc2c(F)cccc2-n2cccn2)o1, the “Percent Effect” value is reported as -0.1409%.
With CN(C)Cc1nc(C(C)(C)NC(=O)c2ccnn2C)no1 the “Percent Effect” value was 0.5486%.
For CN(C)C(=O)CN1CCCC1c1cccc(Cc2ccccc2F)n1 (stereo not given), the “Percent Effect” value was 121.7%.
For Cc1cc(C2CCCN(C(=O)c3ccc(C)[nH]c3=O)C2)n[nH]1 (stereo not given), the “Percent Effect” value was 8.066%.
In the case of CN1CC2(CCCN(CCOCc3ccccc3)C2)OC1=O (stereo not given), the “Percent Effect” value is reported as 96.52%.
In the case of CN(C)C(=O)c1ccc2c(c1)N(C)C(CC(=O)NC(C)(C)CO)CO2 (stereo not given), the “Percent Effect” value is reported as -1.046%.
CCOc1ccccc1C(=O)N1CCCC1c1ncc2c(n1)CCNC2.Cl (stereo not given) was tested, and the “Percent Effect” value was 7.885%.
In the case of CCC(O)CN(CC(=O)Nc1cc(C)no1)c1ccccc1 (stereo not given), the “Percent Effect” value is reported as 5.147%.
For CN(C)c1cccc(CNC(=O)Nc2cc(C#N)ccc2Cl)n1, the “Percent Effect” value was 19.69%.
In the case of COc1ncc(C(=O)N2CCC3(CC2)C(=O)Nc2ccccc23)cn1, the “Percent Effect” value is reported as -4.36%.
For Cn1cc(C(=O)N2CCCC(c3cc(O)n(C)n3)C2)cn1 (stereo not given), the “Percent Effect” value was 108%.
In the case of O=S(=O)(NCCn1ccc(-c2ccccn2)n1)C1CC1, the “Percent Effect” value is reported as -6.765%.
With CNC(=O)[C@@H]1COC[C@H]2CN(C(=O)COc3ccccc3)C[C@H]21 the “Percent Effect” value was -5.187%.
CNc1ccc(CC2CCCN(C(=O)c3cnccn3)C2)nn1 (stereo not given) was tested, and the “Percent Effect” value was 132.6%.
With CCOC(=O)N1CCC(NC(=O)c2cccc(C3CCCNC3)c2)CC1 (stereo not given) the “Percent Effect” value was 94.34%.
With CC(C)(C)NC(=O)NC(=O)COc1nc(C(C)(C)C)no1 the “Percent Effect” value was -2.31%.
In the case of O=c1n(CCn2cccc2)nc(C2CCNCC2)n1Cc1ccccc1, the “Percent Effect” value is reported as -16.93%.
Cc1ccc(S(=O)(=O)N2CCC(Oc3cccnn3)CC2)c(C)c1 was tested, and the “Percent Effect” value was -2.974%.
CCCN1CCC2(C1)c1ccccc1S(=O)(=O)N2C.O=C(O)C(F)(F)F (stereo not given) was tested, and the “Percent Effect” value was -10.43%.
Cn1nc(-c2ccc(F)cc2)cc1C(=O)NCCn1ccnc1 was tested, and the “Percent Effect” value was 186.2%.
In the case of Cc1noc(C)c1NS(=O)(=O)c1cc(Cl)c(Cl)c(C(=O)O)c1, the “Percent Effect” value is reported as -2.046%.
In the case of Cn1cc(C(=O)NCC2CCN(C(=O)NCC(F)(F)F)CC2)cn1, the “Percent Effect” value is reported as -3.622%.
CC(C)N1CCN(C(=O)Nc2cnn(CC(N)=O)c2)CC1 was tested, and the “Percent Effect” value was 2.959%.
For O=C(C1CC=CC1)N1CCC2(CCC(=O)N2Cc2cccc(F)c2)CC1, the “Percent Effect” value was -0.5854%.
With Cc1cc(CNc2cccc(C(=O)N(C)c3ccccc3)c2)no1 the “Percent Effect” value was 2.006%.
In the case of Cn1nccc1C(=O)N1CCCC1c1ccc(C(=O)N2CCOCC2)s1 (stereo not given), the “Percent Effect” value is reported as -16.33%.
In the case of CC(c1ccccc1)N(C)CC(=O)NCCC#N (stereo not given), the “Percent Effect” value is reported as 10.46%.
For CC(Cn1cccn1)NC(=O)Cc1cccs1 (stereo not given), the “Percent Effect” value was 8.385%.
For CN1CCC(N(C)CCC(=O)N2CCC(Oc3ccc(Cl)cc3)CC2)C1 (stereo not given), the “Percent Effect” value was -10.05%.
In the case of Cc1nc(O)c2nnn(C[C@H]3CCCN3C(=O)c3ccccc3C)c2n1, the “Percent Effect” value is reported as 143.4%.
CN1CCN(C(=O)[C@@H]2CC[C@@H]3[C@@H](CCN3c3ncccn3)O2)CC1.O=C(O)C(F)(F)F.O=C(O)C(F)(F)F was tested, and the “Percent Effect” value was -4.531%.
Cn1ccc(C(=O)N2CCN(c3ncccn3)CC2)cc1=O was tested, and the “Percent Effect” value was -7.771%.
For CN(C)CCC1CCCCN1Cc1cnc(-c2ccccn2)nc1 (stereo not given), the “Percent Effect” value was -28.12%.
For CC(NC(=O)NCCNc1cnccn1)c1cccs1 (stereo not given), the “Percent Effect” value was 5.831%.
For COC1CCN(CCNC(=O)NC(C)c2cccc(Cl)c2)CC1 (stereo not given), the “Percent Effect” value was 14.59%.
In the case of CCC(C)NC(=O)Nc1ccc(CN2CCOC2=O)cc1 (stereo not given), the “Percent Effect” value is reported as 17.46%.
For CCCn1nc(C2CCNCC2)n(Cc2ccccc2)c1=O, the “Percent Effect” value was -22.36%.
With O=C(O)C(F)(F)F.O=C1CC2(CCCCN2C(=O)c2ccncc2)CN1CC1CC1 (stereo not given) the “Percent Effect” value was 106.2%.
For COCCN1CCCCC12CC(=O)N(c1ccccc1OC)C2.O=C(O)C(F)(F)F (stereo not given), the “Percent Effect” value was 105%.
Cc1cc(C)n(-c2ccc(C(=O)NCc3cncn3CC(C)C)cc2)n1 was tested, and the “Percent Effect” value was -4.296%.
With Cc1ccc(CN2C[C@H](N3CCOCC3)[C@@H]3OCCC[C@@H]32)o1.O=C(O)C(F)(F)F.O=C(O)C(F)(F)F the “Percent Effect” value was -1.951%.
With CCS(=O)(=O)N1CCCC(c2nccn2Cc2cccnc2)C1 (stereo not given) the “Percent Effect” value was -2.411%.
In the case of CC(C)c1cc(N2CCSCC2)n2nccc2n1, the “Percent Effect” value is reported as -0.2231%.
CC(Cn1cccn1)NCCS(=O)(=O)c1ccc(Cl)cc1 (stereo not given) was tested, and the “Percent Effect” value was 2.973%.
COc1ccc2cccc(CC(=O)NCc3n[nH]c(=O)[nH]3)c2c1 was tested, and the “Percent Effect” value was 5.869%.
For CC(=O)Nc1ccc2c(c1)C1(CCOCC1)C(=O)N2c1ccsc1, the “Percent Effect” value was 7.168%.
With CC(O)CNCc1ccccc1C(F)(F)F.Cl (stereo not given) the “Percent Effect” value was -7.899%.
CC(C)(C)n1ncc2c(=O)n(CC(=O)NCCc3ccccc3)cnc21 was tested, and the “Percent Effect” value was 21.71%.
COC(=O)c1cccc(C(=O)N2CCN(c3cc(Cl)ccc3C)CC2)n1 was tested, and the “Percent Effect” value was 103.9%.
With Cn1cc(CN2CCn3cc(CNC(=O)CC4CC4)nc3C2)cn1.O=C(O)C(F)(F)F the “Percent Effect” value was -2.745%.
With Cc1cnn(CCCNC(=O)NC(C)C(=O)Nc2ccccc2)c1 (stereo not given) the “Percent Effect” value was 105.3%.
CN(C)c1ncccc1CNS(=O)(=O)c1ccc(F)cc1F was tested, and the “Percent Effect” value was 106.1%.
CCN1CCN(C[C@@H]2CN(Cc3cnc(C(C)C)nc3)C[C@@H]2CO)CC1 was tested, and the “Percent Effect” value was -21.09%.
For Cc1ncc(CNC(=O)N(C)C2CCN(c3ccccc3)C2=O)s1 (stereo not given), the “Percent Effect” value was -4.731%.
For CN(CCNc1ncc2c(n1)CCN2c1ccccc1)S(C)(=O)=O, the “Percent Effect” value was 7.395%.
CC(C)[C@H]1CN(CCS(C)(=O)=O)C[C@@H]1NC(=O)c1ccc(=O)[nH]c1 was tested, and the “Percent Effect” value was -6.33%.
In the case of COc1ccc(CNC2CCN(c3ccccc3)C2)cc1O (stereo not given), the “Percent Effect” value is reported as 14.8%.
With Cc1cccc(N2CCC(NC(=O)CCCc3cccs3)CC2)n1 the “Percent Effect” value was -12.55%.
COc1ccc([C@@H]2CN(C(=O)CCC(F)(F)F)C[C@H]2NC(C)=O)cc1 was tested, and the “Percent Effect” value was 11.36%.
For COc1ccc(F)c(-c2cc(C(=O)NC3CC3)ccn2)c1, the “Percent Effect” value was -1.956%.
In the case of CC(C)(C)SCC(=O)Nc1cc(-n2nnnc2C2CC2)ccc1F, the “Percent Effect” value is reported as -2.902%.
With CCCc1cc(=O)[nH]c2nnc(SCC(=O)NCCc3ccccc3)n12 the “Percent Effect” value was 12.93%.
COc1ccc(OC)c(C2CCN(C3CCOCC3)C2)c1 (stereo not given) was tested, and the “Percent Effect” value was 1.409%.
In the case of Cc1occc1C(=O)Nc1ccc(C(=O)NC[C@H]2CCCN2)cc1, the “Percent Effect” value is reported as -11.64%.
O=C(c1ccsc1)N1CCc2c(CNc3ncccn3)n[nH]c2C1 was tested, and the “Percent Effect” value was -3.042%.
In the case of CCOCC(=O)N1CCC(c2nccn2Cc2cscn2)CC1, the “Percent Effect” value is reported as -5.535%.
With O=C(c1ccc2c(c1)[nH]c(=O)n2C1CCCC1)N1CCC1 the “Percent Effect” value was -5.446%.
For CC(=O)NC1(C(=O)N2CCC(Nc3cccnn3)CC2)CCCCC1, the “Percent Effect” value was 6.747%.
Cc1cccn2c(=O)cc(CN3CCCC3Cn3cccn3)nc12 (stereo not given) was tested, and the “Percent Effect” value was 11.97%.
With O=C(NCC1(O)COCCN(Cc2cccc(O)c2)C1)c1cnccn1 (stereo not given) the “Percent Effect” value was 119.9%.
With Cc1cc(NC(=O)CNCc2csc(-c3cnccn3)n2)ccc1Cl the “Percent Effect” value was -4.536%.
CC(C)c1cn(CC(=O)NC2CC(=O)N(CCc3ccccc3)C2)nn1 (stereo not given) was tested, and the “Percent Effect” value was 94.88%.
For Cn1cc(CN2CCCC3(CCN(C(=O)c4ccoc4)C3)C2)cn1 (stereo not given), the “Percent Effect” value was -4.278%.
In the case of O=C(c1ccncc1)N1CCN(C(=O)c2coc3ccccc23)CC1, the “Percent Effect” value is reported as -6.895%.
Cc1cnn(C2CN(Cc3noc(C)n3)C2)c1 was tested, and the “Percent Effect” value was 14.64%.
COc1ccc(C(=O)NCCc2nnc3ccccn23)c(OC)c1 was tested, and the “Percent Effect” value was -1.311%.
COc1ccnc(N2CCN(C(=O)Cc3csc(C)n3)CC2)n1 was tested, and the “Percent Effect” value was 124.6%.
For CN(C)C(=O)c1ccc(CNc2c(Cl)cccc2C#N)cc1, the “Percent Effect” value was -8.933%.
With Cc1nc(C(C)(C)NCc2ncc(C3CC3)o2)sc1C the “Percent Effect” value was -9.268%.
In the case of O=C(CCN1CCC(C(=O)c2cc(F)ccc2F)CC1)NC1CCCC1, the “Percent Effect” value is reported as -34%.
In the case of NC(=O)CSc1ccccc1NC(=O)C1CCCCC1, the “Percent Effect” value is reported as 84.77%.
With COc1ccc(-c2n[nH]c(C)c2CC(=O)NCC2CCOCC2)cc1 the “Percent Effect” value was 94.98%.
With Cc1cnn(CCNC(C)c2nnc(-c3cccc(Cl)c3)o2)c1 (stereo not given) the “Percent Effect” value was -21.78%.
CC(C)c1noc(C2CCCN2S(=O)(=O)N2CCCCCC2)n1 (stereo not given) was tested, and the “Percent Effect” value was 33.89%.
In the case of Cc1nnc2n1CCN(Cc1csc(-c3ccc(F)cc3)n1)C2, the “Percent Effect” value is reported as -7.701%.
In the case of CCOCC1CN(Cc2ccsc2)Cc2cnn(C)c21 (stereo not given), the “Percent Effect” value is reported as 100.2%.
